# Source: PubChem BioAssay
# Active and inactive are the calls of the source. Unless noted, no rule for the calls is given here.
# Tests used:
# [1] = compound effects on lung adenocarcinoma cell viability – A549, calcein-AM fluorescence, 48 h, basal, profiling panel (AID 1162); details: higher = more signal; also: test concentration not given here
# [2] = compound effects on differentiated 3T3-L1 adipocyte viability – cell-based, 3T3-L1 adipocytes, calcein-AM fluorescence, 48 h, basal, profiling panel (AID 1163); details: 3T3-L1 adipocytes viability, higher = more signal; also: test concentration not given here
# [3] = compound effects on hepatocellular carcinoma cell viability – HepG2, calcein-AM fluorescence, 48 h, basal, profiling panel (AID 1164); details: higher = more signal; also: test concentration not given here
# [4] = compound effects on multiple myeloma cell viability – MM1S, calcein-AM fluorescence, 48 h, basal, profiling panel (AID 1165); details: higher = more signal;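 also: viability of MM1S multiple myeloma cells under basal unstimulated conditions; test concentration not given here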
# [5] = calcein-AM signal in unstimulated myeloma cells – cell-based, calcein-AM fluorescence, 48 h, PK04 Diversity Set, profiling panel (AID 1166); details: RPMI8226 myeloma viability, higher = more signal;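 also: cells grown under basal conditions without added stimulus; test concentration not given here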
# [6] = JC-1 mitochondrial signal, unstimulated HepG2 cells – cell-based, JC-1 fluorescence, 24 h, 100 nL compound, profiling panel (AID 1167); details: HepG2 mitochondrial potential, higher = more signal; also: test concentration not given here
# [7] = JC-1 mitochondrial signal, unstimulated adipocytes – cell-based, JC-1 fluorescence, 3T3-L1 adipocytes, 24 h, 100 nL compound, profiling panel (AID 1168); details: JC-1 mitochondrial fluorescence, higher = more signal, called active from +8 up or from −8 down; also: test concentration not given here
# [8] = JC-1 mitochondrial signal, unstimulated myeloma cells – cell-based, JC-1 fluorescence, RPMI8226, 24 h, 100 nL compound, profiling panel (AID 1169); details: JC-1 mitochondrial potential fluorescence, higher = more signal; also: test concentration not given here
# [9] = JC-1 mitochondrial signal, unstimulated MM1S myeloma – cell-based, JC-1 fluorescence, 24 h, 100 nL compound, profiling panel (AID 1170); details: MM1S mitochondrial potential, higher = more signal; also: test concentration not given here
# [10] = resazurin metabolic signal in A549 cells – cell-based, resazurin fluorescence, 24 h, PK04 Diversity Set, profiling panel (AID 1171); details: A549 viability, higher = more signal, called active from +8 up or from −8 down; also: test concentration not given here
# [11] = resazurin metabolic signal in HepG2 cells – cell-based, resazurin fluorescence, 24 h, PK04 Diversity Set, profiling panel (AID 1172); details: HepG2 viability, higher = more signal; also: test concentration not given here
# [12] = budding yeast growth changes without added modifier – OD600, strain BY4716, 24 h, basal condition, primary screen (AID 1173); details: S. cerevisiae BY4716 growth, OD600, 24 h; higher = more signal, called active from +8 up or from −8 down
# [13] = viability profiling in MM1S myeloma cells – cell-based, resazurin fluorescence, basal, 24 h, PK04 Diversity Set, profiling panel (AID 1174); details: higher = more signal, called active from +8 up or from −8 down; also: test concentration not given here
# [14] = target: Dihydroorotate dehydrogenase (quinone), mitochondrial (Plasmodium falciparum (isolate 3D7)) (UniProt Q08210); assay: inhibition of P. falciparum DHODH – biochemical, C-terminal His tag, absorbance 600 nm, primary screen (AID 1175); details: PfDHODH enzyme, DCIP absorbance 600 nm; higher = more signal, called active from +8 up or from −8 down;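 also: recombinant parasite enzyme with a five histidine tag at its C terminus; test concentration not given here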
# Chain of Dihydroorotate dehydrogenase (quinone), mitochondrial (Plasmodium falciparum (isolate 3D7)) (Q08210 whole entry, looked up): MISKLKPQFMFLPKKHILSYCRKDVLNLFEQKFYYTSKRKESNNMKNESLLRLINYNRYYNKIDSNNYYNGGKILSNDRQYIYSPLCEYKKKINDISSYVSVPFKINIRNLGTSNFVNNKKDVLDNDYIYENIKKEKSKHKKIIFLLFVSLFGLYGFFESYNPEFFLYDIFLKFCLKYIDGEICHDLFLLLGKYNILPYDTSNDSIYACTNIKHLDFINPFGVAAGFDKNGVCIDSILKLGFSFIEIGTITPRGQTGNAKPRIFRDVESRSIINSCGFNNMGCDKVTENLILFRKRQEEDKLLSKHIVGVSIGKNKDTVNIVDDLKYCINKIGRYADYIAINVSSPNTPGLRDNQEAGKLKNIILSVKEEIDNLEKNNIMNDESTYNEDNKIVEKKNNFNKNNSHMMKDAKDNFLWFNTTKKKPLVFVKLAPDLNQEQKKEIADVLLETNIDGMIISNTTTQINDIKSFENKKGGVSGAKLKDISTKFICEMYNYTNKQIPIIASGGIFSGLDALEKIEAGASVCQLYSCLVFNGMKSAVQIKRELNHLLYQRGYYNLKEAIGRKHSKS
# [15] = inhibition of PAO1 biofilm formation – strain PAO1, LB-PBS medium, absorbance 600 nm, primary screen (AID 1176); also: test concentration not given here; details: P. aeruginosa PAO1 growth/biofilm, A600, 12 h; higher = more signal
# [16] = growth modulation of vineyard yeast isolate – strain RM11-1a, OD600, basal, 24 h, primary screen (AID 1177);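 also: cultures grown under basal conditions with no added stressor; test concentration not given here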; details: S. cerevisiae RM11-1a growth, OD600, 24 h; higher = more signal, called active from +8 up or from −8 down
# [17] = growth of efflux-deficient E. coli DRC39 – strain DRC39, OD650, 24 h, E. coli filamentation inducers, primary screen (AID 1178);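 also: growth measured as culture turbidity by optical density at 650 nm; test concentration not given here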; details: E. coli DRC39 acrAB, higher = more signal, called active from +8 up or from −8 down
# [18] = growth of efflux-deficient E. coli DRC39 – strain DRC39, OD650, 48 h, E. coli filamentation inducers, primary screen (AID 1179);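 also: screen aims at cell division blockers that make cells filament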; details: E. coli DRC39 delta-acrAB growth, higher = more signal, called active from +8 up or from −8 down
# [19] = viability profiling in RPMI8226 myeloma cells – cell-based, resazurin fluorescence, basal, 24 h, PK04 Diversity Set, profiling panel (AID 1180); details: higher = more signal;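 also: RPMI8826 multiple myeloma cell line at 5000 cells per well; test concentration not given here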
# [20] = target: E3 ubiquitin-protein ligase XIAP (Homo sapiens) (UniProt P98170); assay: small molecules binding XIAP protein – biophysical, small-molecule microarray, fluorescence 635 nm, primary screen (AID 1181); details: higher = more signal;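 also: score merges 667 nm emission and signal to noise over triplicate slides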
# Chain of E3 ubiquitin-protein ligase XIAP (Homo sapiens) (P98170 whole entry, looked up): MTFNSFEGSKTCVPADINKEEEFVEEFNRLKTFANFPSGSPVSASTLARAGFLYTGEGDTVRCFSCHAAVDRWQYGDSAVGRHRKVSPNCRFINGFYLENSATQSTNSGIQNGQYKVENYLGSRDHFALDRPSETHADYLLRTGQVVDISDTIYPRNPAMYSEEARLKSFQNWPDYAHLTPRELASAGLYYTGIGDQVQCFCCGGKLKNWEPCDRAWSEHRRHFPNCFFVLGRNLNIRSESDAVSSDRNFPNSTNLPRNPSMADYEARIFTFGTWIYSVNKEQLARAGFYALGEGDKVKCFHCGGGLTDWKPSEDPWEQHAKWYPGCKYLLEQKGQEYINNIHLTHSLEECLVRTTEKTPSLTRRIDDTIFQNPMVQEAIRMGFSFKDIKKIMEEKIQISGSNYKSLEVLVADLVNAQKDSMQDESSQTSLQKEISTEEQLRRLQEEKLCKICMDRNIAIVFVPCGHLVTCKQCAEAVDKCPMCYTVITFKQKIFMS
SMILES,z-score [1],z-score [2],z-score [3],z-score [4],z-score [5],z-score [6],z-score [7],z-score [8],z-score [9],z-score [10],z-score [11],z-score [12],z-score [13],composite z-score [14],z-score [15],z-score [16],z-score [17],z-score [18],z-score [19],composite z-score [20]
COc1cc2c(cc1O)C(c1ccc(CN3CCCC3)cc1)N(Cc1sc3ccccc3c1Cl)CC2 (stereo not given),-0.42,-0.0706,-1.5,-1.89,-1.24,-0.535,-0.506 (inactive),-0.105,-0.774,0.835 (inactive),-0.307,-1.82 (inactive),-0.527 (inactive),-2.82 (inactive),0.0619 (inactive),0.953 (inactive),1.23 (inactive),0.25 (inactive),-1.05,0.0815
CC(C)(C)OC(=O)CC[C@@]1(C(N)=O)N=C(c2ccc(OCCCO)cc2)O[C@@H]1c1ccccc1N=[N+]=[N-],1.37,0.337,2.25,1.46,0.415,0.221,0.951 (inactive),-0.892,-0.706,-0.763 (inactive),0.55,-0.231 (inactive),-0.134 (inactive),0.974 (inactive),-0.18 (inactive),0.045 (inactive),0.397 (inactive),0.529 (inactive),0.288,0.0908
[N-]=[N+]=Nc1ccccc1C[C@]1(C(=O)N2CCCCC2)N=C(c2ccc(OCCCO)cc2)O[C@H]1c1ccccc1N=[N+]=[N-],-0.0955,0.164,-2.44,-3.54,-3.89,-0.599,-0.0935 (inactive),-1.09,-2.64,-0.909 (inactive),-0.776,-0.254 (inactive),-3.52 (inactive),0.584 (inactive),1.07 (inactive),0.975 (inactive),-0.125 (inactive),-0.319 (inactive),-4.29,0.0727
CN(C)CCCC[C@@H]1NC(=O)[C@@H]2C[C@H](C(=O)NCc3ccc(F)cc3)[C@H](c3cccc(OCCO)c3)N2C1=O,0.514,-0.0506,0.554,0.731,1.02,2.08,0.544 (inactive),0.46,-0.749,-0.158 (inactive),-0.487,-0.889 (inactive),0.0458 (inactive),-0.366 (inactive),0.199 (inactive),-0.889 (inactive),0.797 (inactive),0.83 (inactive),0.293,0.0808
COCC1C2CC[C@H]3C(OCc4ccc(F)cc4C(F)(F)F)OC[C@]4(C)[C@H]3C2=C(CN4C(=O)OC(C)(C)C)[C@H](C)C1COC (stereo not given in full),-0.201,-0.511,0.922,-2.86,-3.14,1.53,-0.453 (inactive),-0.507,-1.42,-0.546 (inactive),-0.422,0.236 (inactive),-0.481 (inactive),-0.908 (inactive),0.383 (inactive),-3.23 (inactive),-0.93 (inactive),0.25 (inactive),0.092,-0.122
CS(=O)(=O)CCOC(=O)C1=CC(c2ccc(CO)cc2)=CC(c2cccs2)N(Cc2cccc(OC(F)(F)F)c2)C=C1C(=O)OCCS(C)(=O)=O (stereo not given),0.0527,0.171,-1.31,-3.31,-3.27,-2.84,0.384 (inactive),-0.722,-1.28,-0.481 (inactive),-0.534,-4.14 (inactive),-2.98 (inactive),-1.08 (inactive),0.907 (inactive),0.267 (inactive),-2.93 (inactive),-3.3 (inactive),-1.32,-0.22
[N-]=[N+]=NCc1ccccc1[C@@H]1OC(c2ccc(OCCCO)cc2)=N[C@]1(Cc1ccccc1)C(=O)O,0.211,0.333,0.865,0.229,-0.767,-0.00992,-1.01 (inactive),-0.0434,-0.969,0.45 (inactive),1.18,-3.03 (inactive),0.615 (inactive),-0.101 (inactive),0.466 (inactive),0.703 (inactive),0.305 (inactive),-0.108 (inactive),0.469,-0.0731
C[N+](C)(C)CCCC[C@@H]1NC(=O)[C@@H]2C[C@H](C(=O)NCCCCCCNC(=O)CS)[C@H](c3cccc(OCCO)c3)N2C1=O,-0.14,-0.0406,1.5,0.954,0.186,1.53,0.215 (inactive),0.476,-0.677,-0.333 (inactive),0.0265,0.159 (inactive),-0.0664 (inactive),0.092 (inactive),-0.117 (inactive),-0.18 (inactive),0.253 (inactive),0.832 (inactive),0.24,0.131
CCOC(=O)C=Cc1cccc(OC)c1O,-0.364,0.532,-0.834,0.408,-1.61,-0.94,0.151 (inactive),-0.149,-1.25,-0.787 (inactive),-0.537,-6.47 (inactive),-0.649 (inactive),-1.15 (inactive),-2.06 (inactive),-1.34 (inactive),-0.597 (inactive),-1.03 (inactive),-1.07,0.0036
